Test results taken from PubChem BioAssay (NCI).
Compounds without any hit were thinned out: in the full panel of roughly 83,000, 20% have a hit.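 Growth was measured after 48 h exposure to one concentration of compound in 96-well plates. Values under 10 count as active.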 Values without a mark were called inactive. Calls of active or inactive are those of the source.

Key:
Test in all cases: NCI-60 one-dose screen, 48 h (100 = growth as untreated, 0 = no growth, -100 = all killed)
Conditions in all cases: 10 µM unless noted
[1] = tested on: NCI-H23 lung
[2] = tested on: NCI-H226 lung
[3] = tested on: NCI-H322M lung
[4] = tested on: HOP-62 NSCLC
[5] = tested on: NCI-H460 lung
[6] = tested on: HOP-92 NSCLC
[7] = tested on: NCI-H522 lung
[8] = tested on: A549/ATCC NSCLC
[9] = tested on: 786-0 renal
[10] = tested on: COLO 205 colon
[11] = tested on: DU-145 prostate
[12] = tested on: K-562 leukemia
[13] = tested on: MALME-3M melanoma
[14] = tested on: MDA-MB-231 breast
[15] = tested on: RXF 393 renal
[16] = tested on: SF-268 CNS
[17] = tested on: SF-295 CNS
[18] = tested on: SF-539 CNS
[19] = tested on: UACC-257 melanoma
[20] = tested on: M14 melanoma

| Compound | growth [1] | growth [2] | growth [3] | growth [4] [%] | growth [5] | growth [6] | growth [7] | growth [8] | growth [9] | growth [10] | growth [11] | growth [12] | growth [13] | growth [14] | growth [15] | growth [16] | growth [17] | growth [18] | growth [19] | growth [20] |
| --- | --- | --- | --- | --- | --- | --- | --- | --- | --- | --- | --- | --- | --- | --- | --- | --- | --- | --- | --- | --- |
| O=[N+]([O-])CC(c1ccccc1)c1c[nH]c2ccccc12 (stereo not given) | 68.5% | 63.6% | 97.6% | 56 | 52.6% | 75.7% | 5.68% (active) | 42.4% | 70% | 54.1% | 84.1% | 10% | 57.3% | 46.1% | 64.3% | 65.1% | 44.1% | 50.2% | 55.8% | 23.2% |
| CCCCCN1C=C/C(=C\C(=O)N2CCCc3ccccc32)c2ccccc21 | 57.5% | 79.3% | 102% | 107 | 91.9% | 73.5% | 68.5% | 89.4% | 95.6% | 96.8% | 94.1% | 54.1% | 86% | 97% | 99.5% | 87.2% | 85.7% | 97.2% | 89.8% | 100% |
| CC1(C)CC(O)CCCCCCOc2c(CN)cccc2NC(=O)c2nc(cnc2N)-c2ccc(cc2)S1(=O)=O (stereo not given) | 28% | 48.6% | 44.4% | 44.7 | -30.2% (active) | 115% | 12.6% | 27.9% | -15.4% (active) | 22.9% | 15.1% | -26.3% (active) | -71.5% (active) | 39.8% | 19.6% | 26.1% | 21.3% | -60.5% (active) | 21.9% | -72.7% (active) |
| CC(Sc1nc2sc3c(c2c(=O)n1-c1ccc(Cl)cc1)CCCC3)C(=O)Nc1nc(-c2ccc(Br)cc2)cs1 (stereo not given) | 95.3% | 94.3% | 95.8% | 91.5 | 104% | 110% | 82.1% | 100% | 92.6% | 110% | 105% | 96.5% | 95.2% | 89.1% | 101% | 93.5% | 100% | 107% | 93% | 94% |
| CC1=CCC(OC(=O)C(C)(O)CCC(O)(C(=O)OC2(C)C=CC(O)(C(C)C)CC2)C(C)C)(C(C)C)CC1 (stereo not given) | 108% | 106% | 99.1% | 99.8 | 111% | 109% | 93.7% | 101% | 100% | 116% | 113% | 105% | 97.2% | 100% | 98.5% | 101% | 101% | 103% | 106% | 102% |
| c1ccc2c(-c3nccs3)c[nH]c2c1 | 96.2% | 97% | 98% | 99.2 | 105% | 89.7% | 92.2% | 100% | 88.8% | 119% | 107% | 99.2% | 99.1% | 92.6% | 95% | 96.7% | 101% | 96.4% | 111% | 99.1% |
| COc1ccc(C/C(C)=C(/c2ccc(OCCCN(C)C)cc2)c2ccc(OC(C)=O)cc2)cc1 | 80.7% | 98% | 94.5% | 83.2 | 73.1% | 64.5% | 95.5% | 74.3% | 63.2% | 50.1% | 89.2% | 3.38% (active) | 79% | 66.8% | 65.6% | 71% | 27.1% | 72.6% | 73.6% | 50.6% |
| COc1ccc(CNCCN2C(=O)c3ccc4c5c(ccc(c35)C2=O)C(=O)N(CCNCc2ccc(OC)c(OC)c2OC)C4=O)c(OC)c1OC | -42.8% (active) | -13.7% (active) | -1.94% (active) | 20 | -21.2% (active) | 5.62% (active) | -78% (active) | -39.9% (active) | 8.05% (active) | -10.9% (active) | -41.7% (active) | -10.8% (active) | -73% (active) | -8.31% (active) | -32.3% (active) | -2.06% (active) | -44.8% (active) | -47.7% (active) | -85.1% (active) | -58.3% (active) |
